Data published in PubChem BioAssay AID1851 (National Center for Advancing Translational Sciences (NCATS), 2009).
“And” between values parts separate entries of the source, which are not always exact repeats. Identical values can stand only once. The campaign covered roughly 16,000 compounds. About 5,700 (36%) were called active. Roughly 24% stayed inconclusive and do not appear here. Calls come from the whole dose curve; as a rule, active = well fitted curve in the direction sought with a large enough effect; inconclusive = small, poorly fitted or top-dose-only effect, or effect the other way; inactive = no such curve, though single readings can be large or run the other way. The list shows a part of the results.

Biological target: Cytochrome P450 1A2 (Homo sapiens) (UniProt P05177)
Sequence (P05177 whole entry, looked up): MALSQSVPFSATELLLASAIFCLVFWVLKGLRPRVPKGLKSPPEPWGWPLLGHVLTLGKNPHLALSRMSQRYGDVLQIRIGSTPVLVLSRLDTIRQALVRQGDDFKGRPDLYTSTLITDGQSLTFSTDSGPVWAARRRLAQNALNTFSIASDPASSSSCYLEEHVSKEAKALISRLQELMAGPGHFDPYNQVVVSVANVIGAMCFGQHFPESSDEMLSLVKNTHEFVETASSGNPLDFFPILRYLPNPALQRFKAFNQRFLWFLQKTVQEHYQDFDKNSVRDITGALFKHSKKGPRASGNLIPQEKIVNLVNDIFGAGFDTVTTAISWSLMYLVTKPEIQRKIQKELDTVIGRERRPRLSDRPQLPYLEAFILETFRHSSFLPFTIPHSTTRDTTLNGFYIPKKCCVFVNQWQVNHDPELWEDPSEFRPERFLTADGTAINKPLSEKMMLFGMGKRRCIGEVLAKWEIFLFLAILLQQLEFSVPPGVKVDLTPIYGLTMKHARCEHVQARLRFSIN
Assay: Cytochrome panel assay with activity outcomes
Conditions: recombinant CYP, pro-luciferin dealkylation, luminescence, p450-cyp1a2; series mostly up to 57.1 µM; activity, negative = inhibition: at the top concentration
% is set by controls: 0 for no effect and ±100 for the full control effect.

Structure (SMILES)	activity, negative = inhibition	AC50
C=C1C/C(=C\C)C(=O)O[C@@H]2CCN3CC=C(COC(=O)[C@@]1(C)O)[C@H]23	-3.75% [at 25.6 µM] (inactive)	
COc1cc2c(cc1OC)[C@]13CC[N@+]4(C)CC5=CCO[C@H]6CC(=O)N2[C@@H]1[C@@H]6[C@@H]5C[C@]34O	-11.4% [at 2.29 µM] (inactive)	
Cc1ccc(N2C(=O)/C(=C/N3CCN(C(=O)c4ccco4)CC3)C(=O)NC2=S)cc1C	-23.4% (inactive)	
O=C(O)C(C(=O)O)P(=S)(S)c1ccccc1 (centres undefined)	-13.3% [at 11.4 µM] (inactive)	
CCCCN1C(=O)/C(=C/c2ccc(N(C)C)cc2)C(=O)N(Cc2ccco2)C1=O		15.8 µM (active)
Cc1ccc(N2C(=O)/C(=C/c3ccc(CN(CCC#N)S(C)(=O)=O)o3)C(=O)NC2=S)cc1C	-25.3% (inactive)	
O=c1[nH]cnc2[nH]cc(CN3CCCCC3)c12	-11.6% [at 11.4 µM] (inactive)	
CCN1CCN(c2ccc(NC(=O)C(C)C)cc2Cl)CC1	-5.66% (inactive)	
C[N+]1(C)[C@@H]2CC(OC(=O)[C@@H](CO)c3ccccc3)C[C@@H]1[C@H]1O[C@H]12 (some centres undefined)	-22.8% [at 11.4 µM] (inactive)	
CC(=O)[C@@H]1CC[C@@H]2[C@@H]3CCC4=CC(=O)CC[C@@]4(C)[C@H]3CC[C@]21C	-7.19% [at 25.6 µM] (inactive)	
COc1cc(CN2CCN(C(=O)COc3ccccc3)CC2)cc(OC)c1OC		inactive
C[C@H]1[C@H](NC(=O)/C(=N/OC(C)(C)C(=O)O)c2csc(N)n2)C(=O)N1S(=O)(=O)O (stereo in doubt)	-4.29% [at 25.6 µM] (inactive)	
CSC([N-]/N=C/c1cccc(C)n1)=[S]=[Cu].CS[C@H]([S-])[N-]/N=C/c1cccc(C)n1		0.631 µM (active)
COc1cccc2c1[C@H](CO)N1[C@H](C#N)[C@@H]3C[C@H](C(=O)O)[C@@H]([C@@H]1C2)N3C	-21% [at 2.29 µM] (inactive)	
CCOc1ccc2c(c1)C(C)=CC(C)(C)N2		5.01 µM (active)
CN1C(=O)CCS(=O)(=O)[C@H]1c1ccc(Cl)cc1	-10.6% (inactive)	
C1CCc2nnnn2CC1	2.25% (inactive)	
COc1ccc(C2SCC(=O)Nc3c2c(C)nn3C2CCOC(C)(C)C2)cc1 (centres undefined)	-2.75% (inactive)	
C[Se]C[C@@H](N)C(=O)O	0.0958% (inactive)	
C[C@H]1CC[C@]2(OC1)O[C@@H]1C[C@@H]3[C@@H]4CC[C@H]5C[C@@H](O)CC[C@]5(C)[C@@H]4CC(=O)[C@@]3(C)[C@H]1[C@@H]2C	-5.06% [at 25.6 µM] (inactive)	
COc1cc2c3cc1Oc1cc(ccc1O)C[C@@H]1c4c(cc(OC)c(O)c4Oc4cccc(c4)C[C@H]3N(C)CC2)CC[N+]1(C)C	-8.38% [at 25.6 µM] (inactive)	
N[C@H](C(=O)O)c1cc(=O)[nH]o1	4.36% (inactive)	
c1ccc(CN2CCCC3(CCNCC3)C2)cc1	-1.46% (inactive)	

Structure (SMILES)	activity, negative = inhibition	AC50
CC1=C(CC[C@H](C)CO)O[C@@H]2C[C@@H]3[C@H]4CC[C@H]5C[C@@H](O)CC[C@]5(C)[C@@H]4CC(=O)[C@@]3(C)[C@@H]12	-21.1% [at 2.29 µM] (inactive)	
Cc1ccccc1-c1cncnc1NCCc1cnc[nH]1		5.01 µM (active)
CC[C@@H]1[C@@H]2C[C@H]3[C@H]4N(C)c5ccccc5[C@@]45C[C@@H]([C@@H]2[C@@H]5O)N3[C@H]1O		inactive
C[C@H](N)Cc1c[nH]c2ccc(O)cc12	-15.7% (inactive)	
Cc1cc(C)cc(NC(=S)NC2CC3CCC(C2)N3Cc2ccco2)c1 (centres undefined)	-11.6% (inactive)	
CC(C(=O)c1c[nH]c2ccccc12)N1CCSCC1 (centres undefined)		15.8 µM (active)
COc1cc(C(=O)OC2C[C@H]3CC[C@@H](C2)N3C)ccc1O (some centres undefined)	-0.206% [at 25.6 µM] (inactive)	
C[C@]12CCC3c4ccc(OCC(=O)O)cc4CCC3C1CCC2=O (some centres undefined)	0.71% [at 2.29 µM] (inactive)	
COC(=O)[C@H]1[C@@H](c2ccccc2)[C@@]2(c3ccccc3)Oc3ccccc3[C@@]1(O)[C@@H]2O	4.61% [at 11.4 µM] (inactive)	
CC(C)(C)c1cc(C=C(C#N)C#N)cc(C(C)(C)C)c1O		10 µM (active)
COc1ccc(Cl)cc1NC(=O)NCCCl		2.82 µM (active)
O=C(Nc1ccc(Cl)cc1)Nc1nccs1		0.141 µM (active)
O[C@H](CN1CC1)[C@@H](O)CN1CC1	1.6% [at 11.4 µM] (inactive)	
CCCCC/C=C\C/C=C\C/C=C\C/C=C\CCCC(=O)NCC(=O)O	-16.2% (inactive)	
COc1ccc(NC(=O)NC2CC3CCCC(C2)N3Cc2ccccc2)cc1 (centres undefined)	1.27% (inactive)	
CCCc1nc2ccccc2c(=O)n1-c1ccc(OC)cc1		12.6 µM (active)
CN1CCc2cc(O)cc3c2[C@H]1Cc1ccc(O)c(O)c1-3		12.6 µM (active)
O=[N+]([O-])c1ccc2nc(N3CCNCC3)ccc2c1		2 µM (active)
CC[n+]1c(/C=C/N(C)c2ccccc2)sc2ccc(Cl)cc21		4.47 µM (active)
Cn1cccc1CNCCc1ccccc1	-5.77% (inactive)	
CCNC[C@H](O)c1cccc(O)c1		inactive
C/C(=N\OC(=O)NC(C)C)c1sc(-c2ccccc2)nc1C		2 µM (active)
CC(C)c1ccc(C(O)(C(=O)O)c2ccc(C(C)C)cc2)cc1	-8.75% [at 11.4 µM] (inactive)	

Structure (SMILES)	activity, negative = inhibition	AC50
CC(C)CN1CCC2(CC1)CCN(C(=O)Oc1ccccc1)CC2	14.7% (inactive)	
CS(=O)(=O)O[C@H]1CN2CCC1CC2	-18.7% [at 11.4 µM] (inactive)	
S=C(Nc1ccc(Cl)cc1)NC1CC2CCCC(C1)N2C1CCCC1 (centres undefined)	-2.97% (inactive)	
C[C@H](Br)C(=O)N[C@H](CO)C(=O)O	-13.1% [at 11.4 µM] (inactive)	
CCCn1c(=O)c2[nH]c(C3CCCC3)nc2n(CCCOC(=O)c2ccc(S(=O)(=O)F)cc2)c1=O	-7.67% (inactive)	
COc1ccc2[nH]cc(CCN(C)C)c2c1		15.8 µM (active)
O=C(Nc1cccc(C(F)(F)F)c1)c1cccn(Cc2ccc3c(c2)OC(F)(F)O3)c1=O		3.16 µM (active)
c1cc(CN2CC3(CCNCC3)C2)ccn1		inactive
CCN1C[C@@]2(COC)[C@H]3[C@@H](OC)[C@H]4C1[C@@]3([C@H](OC)C[C@@H]2O)[C@H]1C[C@@]2(O)[C@@H](OC(=O)c3ccccc3)[C@@H]1[C@@]4(OC(C)=O)[C@H](O)[C@@H]2OC	-4.7% [at 25.6 µM] (inactive)	
CCN1CCN(Cc2cc(OC)c(OC)cc2[N+](=O)[O-])CC1	-23.6% (inactive)	
O=C(c1cc2cc3ccc(Cl)cc3nc2o1)N1CCC2(CC1)OCCO2		6.31 µM (active)
CC[N+](C)(C)c1cccc(O)c1	-7.54% (inactive)	
O=C(C1CC(=O)N(C2CCCC2)C1)N1CCC2(CC1)OCCO2 (centres undefined)	0.726% (inactive)	
Cc1cccc([C@H](C)c2cnc[nH]2)c1C		0.158 µM (active)
COc1cccc(-n2c(O)c(C=NCCN3CCOCC3)c(=O)[nH]c2=O)c1	4.03% (inactive)	
CN(C)C(=O)Oc1ccc[n+](C)c1	2.74% (inactive)	
C=C[C@]12CN(C)[C@H]3C1[C@@]1(C(=O)Nc4ccccc41)[C@H]1C[C@H]2[C@H]3CO1	-3.88% [at 25.6 µM] (inactive)	
CC[C@]1(c2cccc(O)c2)CCCCN(C)C1	-7.06% [at 25.6 µM] (inactive)	
COc1ccccc1N1CCNCC1	-0.244% (inactive)	
c1ccc2c(c1)[I+]c1ccccc1-2		126 nM (active) and 20 nM (active)
O=c1cccc2n1CC1CNC[C@H]2C1	-5.12% [at 25.6 µM] (inactive)	
CN1[C@@H](C[C@@H](O)c2ccccc2)CCC[C@@H]1C[C@H](O)c1ccccc1		5.01 µM (active)
c1cnc(N2CCC3(CCNCC3)CC2)nc1	2.02% (inactive)	

Structure (SMILES)	activity, negative = inhibition	AC50
O=P(O)(O)C(Cl)(Cl)P(=O)(O)O	-2.79% (inactive)	
c1ccc2c([C@@H]3CCN(CCN4CCOCC4)C3)c[nH]c2c1	-9.42% [at 11.4 µM] (inactive)	
O=C(Oc1ccccc1)N1CCC2(CCCN(C(c3ccccc3)c3ccccc3)C2)CC1	6.99% (inactive)	
C[C@]12CC[C@H](O)CC1=CC[C@@H]1[C@H]2CC[C@]2(C)C(=O)CC[C@H]12	-11.6% (inactive)	
Fc1ccc(CCNCc2ccc(Cl)c(Cl)c2)cc1		2.24 µM (active)
NCCc1c[nH]c2ccc(C(N)=O)cc12		6.31 µM (active) and 1.26 µM (active)
CC[C@@]1(O)C(=O)OCc2c1cc1n(c2=O)Cc2cc3ccccc3nc2-1		2.51 µM (active)
COc1ccc2c(c1)CCC1[C@@H]2CCC2(C)[C@@H](NCCCCCCN3C(=O)C=CC3=O)CC[C@@H]12 (some centres undefined)	-3.16% (inactive)	
CCc1cc2c(nc1CC)CCN(CC/C(C)=N/OC)C2	-0.582% [at 11.4 µM] (inactive)	
C[N+]1(C)C2CC[C@H]1CC(OC(=O)[C@@H](CO)c1ccccc1)C2 (some centres undefined)	5.51% [at 11.4 µM] (inactive)	
CC(N)Cc1ccccc1Sc1ccc(O)cc1 (centres undefined)	-12.6% (inactive)	
Nc1nc2ccc(Cl)cc2c2nc(-c3ccco3)nn12		0.0631 µM (active)
Cc1nc2sccc2c(=O)n1-c1ccccc1Cl	-11.7% (inactive)	
CC(C)[C@@]1(NC(=O)[C@@H]2C[C@H]3c4cccc5[nH]cc(c45)C[C@@H]3N(C)C2)O[C@]2(O)[C@H]3CCCN3C(=O)CN2C1=O	-12.6% [at 25.6 µM] (inactive)	
O=[N+]([O-])c1ccc(N2CCNCC2)cc1NC1CC1		0.708 µM (active)
O=C(O)c1ccccc1-c1c2cc(Br)c(=O)cc-2oc2[c]([Hg])c(O)c(Br)cc12		15.8 µM (active)
CS(=O)(=O)N1CCC2(CC1)CN(Cc1ccncc1)C2		inactive
C[C@@H]1OC=C2[C@@H](O)[C@H]3O[C@H]3C(=O)[C@@]23[C@H]1[C@H]1C2=C([C@@H](O)[C@H]4O[C@@H]4C2=O)[C@@H]3O[C@@H]1C	2.27% [at 11.4 µM] (inactive)	
NCCc1c[nH]c2ccccc12		3.16 µM (active)
CC[C@]1([C@H]2O[C@@H]([C@@H]3O[C@](O)(CO)[C@@H](C)C[C@H]3C)C[C@H]2C)CC[C@@H]([C@]2(C)CC[C@@]3(C[C@@H](O)[C@@H](C)[C@@H]([C@H](C)[C@H](OC)[C@H](C)C(=O)O)O3)O2)O1	-4.88% [at 25.6 µM] (inactive)	
